# From PubChem BioAssay (NCI)
# About 83,000 compounds went through this panel and 20% of them were active in at least one assay; those are over-represented in the sample as a whole.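 Single-concentration screen, 48 h exposure, 96-well plates. Endpoint: percent growth. Below 10 = active.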 Unmarked numbers belong to inactive results. Active and inactive are the calls of the source.
# System: T-47D breast
# Assay: NCI-60 one-dose screen, 48 h (100 = growth as untreated, 0 = no growth, -100 = all killed)
# Details: 10 µM unless noted
row,Compound,growth
1,Cc1cc(O)c2c(c1)C[C@H]1[C@@H]3CC[C@H]4CC(=O)CC[C@]4(C)[C@H]3CC(=O)[C@]21C,67.9%
2,COc1ccccc1[C@H]1c2[nH]c3ccccc3c2C[C@H]2C(=O)N(CCCCCCC(=O)NO)CC(=O)N12,18.2%
3,c1csc([C@@H]2C[C@@H]3Cc4ccc5ccccc5c4N2O3)c1,98.8%
4,O=C(Nc1cccc([N+](=O)[O-])c1)c1cccc(C(=O)Nc2cccc([N+](=O)[O-])c2)c1,68.4%
5,CN(CC(=O)Nc1nc2ccccc2[nH]1)S(=O)(=O)c1ccc(Cl)cc1,77%
6,OCc1nnn(-c2ccccc2)c1CO,114%
7,Cc1cc2c(cc1[N+](=O)[O-])NC(CNC(C)C)CC2 (stereo not drawn),86.3%
8,CO[C@H]1/C=C/O[C@@]2(C)Oc3c(C)c(O)c4c(O)c(c(/C=N/N5C(C)CN(Cc6ccccc6)CC5C)c(O)c4c3C2=O)NC(=O)/C(C)=C\C=C\[C@H](C)[C@H](O)[C@@H](C)[C@@H](O)[C@@H](C)[C@H](OC(C)=O)[C@@H]1C (stereo partly drawn),81.4%
9,COc1ccc(C(=O)Nc2nc(-c3ccc(Cl)cc3)cs2)cc1,89.1%
10,Cn1cc(-c2csc(-c3cn(C)c4ncccc34)n2)c2cc(Br)cnc21,77%
11,CCCCSc1cc(C)nc(N)n1,96.4%
12,CCCc1cc(=O)n2c(C(=O)Nc3ccccc3OC)c(C(=O)Nc3ccc(F)cc3)sc2n1,85.4% [30 µM]
13,O=[N+]([O-])c1ccc2c(c1)S(=O)c1cc([N+](=O)[O-])ccc1N2,96.6%
14,C=C(C)[C@H]1CC/C(C)=C/CC[C@]2(C)O[C@H]2CC/C(C=O)=C\C1O (stereo partly drawn),102%
15,C[C@@H]1CC[C@H]2[C@@H](C)C(O)O[C@@H]3O[C@]4(C)CC[C@@H]1[C@]32OO4 (stereo partly drawn),36.3%
16,O=C1Nc2ccccc2C12Nc1cc(Cl)ccc1S2 (stereo not drawn),42.4%
17,O=C(Oc1ccc[nH]c1=O)c1cccc(Cl)c1,99.2%
18,CN(C)c1ccc(/C=C\c2ccnc3ccccc23)cc1,65.4%
19,CCOC(=O)/C=C(/C)Sc1cc(O)c2ccccc2c1O,36.8%
20,CCC(C)CC(C)C(=O)c1c(O)ccn(O)c1=O (stereo not drawn),35.5%
21,NC(=O)c1ccccc1NC(=O)c1ccccc1Cl,96.4%
22,CCS(=O)(=O)OCCCl,102%
23,COC(=O)CC1=C(C)/C(=C/c2[nH]c(-c3ccc[nH]3)cc2OC)N=C1C,0.172% (active)
